± gives the standard deviation. Whole data set: some 8,200 sequences, median “pre-steady-state target cleavage rate” near 0.024, cut for the highest 2% near 1.3. Shown is part of a subset that was picked to be rich in the highest values.
Tested on: MIWI (PIWIL1) piRISC loaded with L1MC piRNA (30 nt)
Test: pre-steady-state target cleavage rate (min^-1); MIWI and MILI are mouse PIWI proteins and EfPiwi is from a freshwater sponge; tags in brackets are library labels; higher = faster piRNA-guided slicing of the target
Conditions: guide: L1MC piRNA 5'p-UAACUAAAUACUAUGCAAGCUGUAGGUCCU
In short: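 With or without 500 nM GTSF1 partner protein, 1 nM active affinity-purified piRISC carrying one synthetic guide was mixed with 0.1 nM transcribed, DNA-blocked target RNA library in HEPES–potassium acetate buffer at 33 °C for 0–8 or 0–960 min. Uncleaved targets were sequenced and normalised to depth and to weakly complementary targets, three trials were pooled, and k3 was capped at 0.0001 min^-1. The pre-steady-state cleavage rate came from a burst-and-steady-state fit.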

[1] = auxiliary factor: 500 nM mouse GTSF1
[2] = auxiliary factor: none (no GTSF1)

| Sequence | pre-steady-state target cleavage rate [1] | pre-steady-state target cleavage rate [2] |
| --- | --- | --- |
| UCCUCCUACAGCUUGCAUAGUAUCUUAGUUA | 0.96 ± 0.045 | 0.016 ± 0.0044 |
| UCCUGCUACAGCUUGCAAACUAUUUAGUUA | 0.363 ± 0.027 | 0.00719 ± 0.0031 |
| UGGACCUAACAGCUUGCAUAGUAUUUAGUUA | 1.33 ± 0.061 | 0.0609 ± 0.01 |
| UCCUGGUACAGCUACCAUAGUAUUUAGUUA | 0.366 ± 0.05 |  |
| UGGACCUACAGCUUGCAUAGUAUUUAGUUUA | 1.56 ± 0.086 | 0.075 ± 0.014 |
| AGGACCUACUGCUUGGAUAGUAUUUAGUUA | 1.34 ± 0.052 | 0.061 ± 0.0085 |
| UGGACCUACAGCUUGCAUAGUAUUUACUUA | 0.24 ± 0.021 | 0.0361 ± 0.0058 |
| UCCUGCUACAGCUUGCAUAGUAUAUACUUA | 0.111 ± 0.017 | 0.00755 ± 0.0036 |
| UCCUGGAUGUCCUUGGAUAGUAUUUUGUUA | 0.0668 ± 0.017 |  |
| UCCAGCUACAGCUUGCAUAGUAUUAAGUUA | 0.558 ± 0.043 | 0.015 ± 0.0026 |
| UCCUCCUACAGCUUCGAUAGUAUUUAGUAA | 0.263 ± 0.031 |  |
| UGGACCCACAGCUUGCAUAGUAUUUAGUUA | 1.43 ± 0.091 | 0.0699 ± 0.011 |
| AGGAACUACAGCUUGCAUAGUAUUUAGUUA | 1.3 ± 0.041 | 0.0918 ± 0.016 |
| UCGACCUACAGCUUGCAAUCUAUUUAGAAA | 0.129 ± 0.033 |  |
| UCCUGGAUGUGCUUGCAUAGUAUUUACAUA | 0.08 ± 0.017 | 0.0058 ± 0.0031 |
| UCGACCUACAGUCUUGCAUAGUAUUUAGUUA | 1.16 ± 0.063 | 0.0611 ± 0.012 |

| Sequence | pre-steady-state target cleavage rate [1] | pre-steady-state target cleavage rate [2] |
| --- | --- | --- |
| UGGACCUACAGUUUGCAUAGUAUUUAGUUA | 1.5 ± 0.088 | 0.0675 ± 0.013 |
| UGCACCUACAGGUUGCAUAGUAUUUAGUUA | 0.859 ± 0.15 | 0.0244 ± 0.0052 |
| UGCAGCUACAGCUUGCAUAGUAUUUAGUUA | 1.21 ± 0.081 | 0.0733 ± 0.013 |
| UCCUGGAUGUGCUUGCAUGGUAUUUAGUUA | 0.209 ± 0.02 | 0.0348 ± 0.0072 |
| AGGACCAACAGCUUGCAUAGUAUAUAGUUA | 0.775 ± 0.054 | 0.0604 ± 0.013 |
| AGGACCAACAGCUUGCAAAGUAUUUAGUUA | 1.18 ± 0.038 | 0.0503 ± 0.01 |
| UCCUGCUACAGCUUGGAAAGUAUUUAGUUA | 0.903 ± 0.053 | 0.00754 ± 0.0024 |
| UGGACCUACAGCUUGCAUAGAAUUUUCAAA | 0.239 ± 0.048 |  |
| UCCUGGAACAGCUUGCAUAGCUAUUUAGUUA | 0.0102 ± 0.0047 |  |
| ACGACCUUCAGCUUGCAUAGUAUUUAGUUA | 1.45 ± 0.042 | 0.0921 ± 0.015 |
| UCCUGGAACAGCUUGCUUAGUAAUUAGUUA | 0.485 ± 0.041 | 0.0141 ± 0.0051 |
| UCCUGGUACAGGCUUGCAUAGUAUUUAGUUA | 0.498 ± 0.059 | 0.0384 ± 0.0089 |
| AGGACCUACAGCUUGCAUGGUAUUUAGUUA | 1.35 ± 0.073 | 0.0615 ± 0.012 |
| UCGACCAUACAGCUUGCAUAGUAUUUAGUUA | 0.86 ± 0.039 | 0.0901 ± 0.015 |
| UCCUGGAACAGCUUGCAUACAAUUUAGUUA | 0.0117 ± 0.0047 |  |
| UCCUCCUACAGCUGUGCAUAGUAUUUAGUUA | 1.18 ± 0.064 | 0.0204 ± 0.0047 |
